Assay results published in article PMC11006913.

Columns and labels:
Experiment in all cases: PBM; 200 nM protein, PBS
Conditions in all cases: dsDNA, one strand shown
HESX1 [1] = target: HESX1 (Homo sapiens, UniProt Q9UBX0 95-180, R165K)
HESX1 [2] = target: HESX1 (Homo sapiens, UniProt Q9UBX0 95-180)
ALX1 [3] = target: ALX1 (Homo sapiens, UniProt Q15699 118-204, L144V)
ALX1 [4] = target: ALX1 (Homo sapiens, UniProt Q15699 118-204, L144R)
HESX1 [5] = target: HESX1 (Homo sapiens, UniProt Q9UBX0 95-180, R109Q)
ALX3 [6] = target: ALX3 (Homo sapiens, UniProt O95076 139-225, L168Q)
HESX1 [7] = target: HESX1 (Homo sapiens, UniProt Q9UBX0 95-180, P111T)
ALX3 [8] = target: ALX3 (Homo sapiens, UniProt O95076 139-225, L168V)
HESX1 [9] = target: HESX1 (Homo sapiens, UniProt Q9UBX0 95-180, F115L)
ALX1 [10] = target: ALX1 (Homo sapiens, UniProt Q15699 118-204)
ALX4 [11] = target: ALX4 (Homo sapiens, UniProt Q9H161 200-286)
PRRX1 [12] = target: PRRX1 (Homo sapiens, UniProt P54821 80-166, F113S)
ALX4 [13] = target: ALX4 (Homo sapiens, UniProt Q9H161 200-286, Q225E)
MSX2 [14] = target: MSX2 (Homo sapiens, UniProt P35548 130-214, R199I)
MSX2 [15] = target: MSX2 (Homo sapiens, UniProt P35548 130-214)
PROP1 [16] = target: PROP1 (Homo sapiens, UniProt O75360 56-141)
PROP1 [17] = target: PROP1 (Homo sapiens, UniProt O75360 56-141, R99H)
PROP1 [18] = target: PROP1 (Homo sapiens, UniProt O75360 56-141, F88S)
MSX2 [19] = target: MSX2 (Homo sapiens, UniProt P35548 130-214, F161Y)
PRRX1 [20] = target: PRRX1 (Homo sapiens, UniProt P54821 80-166)
PRRX1 (Homo sapiens, UniProt P54821 80-166), sequence (P54821 80-166): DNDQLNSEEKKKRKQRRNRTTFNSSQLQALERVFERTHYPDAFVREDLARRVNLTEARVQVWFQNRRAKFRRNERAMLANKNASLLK

HESX1 (Homo sapiens, UniProt Q9UBX0 95-180, R165K), sequence (Q9UBX0 95-180 R165K): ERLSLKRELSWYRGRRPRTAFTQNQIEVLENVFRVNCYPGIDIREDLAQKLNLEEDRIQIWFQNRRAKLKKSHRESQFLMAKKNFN
HESX1 (Homo sapiens, UniProt Q9UBX0 95-180, F115L), sequence (Q9UBX0 95-180 F115L): as the sequence (Q9UBX0 95-180 R165K) above, with F21L, K71R counted along it
HESX1 (Homo sapiens, UniProt Q9UBX0 95-180, R109Q), sequence (Q9UBX0 95-180 R109Q): as the sequence (Q9UBX0 95-180 R165K) above, with R15Q, K71R counted along it
HESX1 (Homo sapiens, UniProt Q9UBX0 95-180), sequence (Q9UBX0 95-180): as the sequence (Q9UBX0 95-180 R165K) above, with K71R counted along it
HESX1 (Homo sapiens, UniProt Q9UBX0 95-180, P111T), sequence (Q9UBX0 95-180 P111T): as the sequence (Q9UBX0 95-180 R165K) above, with P17T, K71R counted along it
ALX1 (Homo sapiens, UniProt Q15699 118-204, L144V), sequence (Q15699 118-204 L144V): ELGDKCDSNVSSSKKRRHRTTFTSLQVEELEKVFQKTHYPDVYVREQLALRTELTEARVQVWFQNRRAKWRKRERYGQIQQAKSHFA
ALX3 (Homo sapiens, UniProt O95076 139-225, L168Q), sequence (O95076 139-225 L168Q): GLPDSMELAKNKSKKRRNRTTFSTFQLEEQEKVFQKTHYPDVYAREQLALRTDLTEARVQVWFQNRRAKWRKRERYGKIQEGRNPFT
ALX1 (Homo sapiens, UniProt Q15699 118-204, L144R), sequence (Q15699 118-204 L144R): as the sequence (Q15699 118-204 L144V) above, with V27R counted along it
ALX3 (Homo sapiens, UniProt O95076 139-225, L168V), sequence (O95076 139-225 L168V): as the sequence (O95076 139-225 L168Q) above, with Q30V counted along it
PROP1 (Homo sapiens, UniProt O75360 56-141, R99H), sequence (O75360 56-141 R99H): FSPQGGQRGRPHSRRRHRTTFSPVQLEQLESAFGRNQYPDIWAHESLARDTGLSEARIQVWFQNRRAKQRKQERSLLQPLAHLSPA
ALX4 (Homo sapiens, UniProt Q9H161 200-286, Q225E), sequence (Q9H161 200-286 Q225E): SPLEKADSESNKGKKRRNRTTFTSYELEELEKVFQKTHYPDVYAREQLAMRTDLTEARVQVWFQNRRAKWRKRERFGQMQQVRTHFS
MSX2 (Homo sapiens, UniProt P35548 130-214, F161Y), sequence (P35548 130-214 F161Y): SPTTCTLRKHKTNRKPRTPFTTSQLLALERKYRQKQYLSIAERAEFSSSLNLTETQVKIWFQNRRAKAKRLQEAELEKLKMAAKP
MSX2 (Homo sapiens, UniProt P35548 130-214), sequence (P35548 130-214): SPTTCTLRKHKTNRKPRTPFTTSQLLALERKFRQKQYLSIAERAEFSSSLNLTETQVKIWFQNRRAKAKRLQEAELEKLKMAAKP
ALX4 (Homo sapiens, UniProt Q9H161 200-286), sequence (Q9H161 200-286): as the sequence (Q9H161 200-286 Q225E) above, with E26Q counted along it
PROP1 (Homo sapiens, UniProt O75360 56-141, F88S), sequence (O75360 56-141 F88S): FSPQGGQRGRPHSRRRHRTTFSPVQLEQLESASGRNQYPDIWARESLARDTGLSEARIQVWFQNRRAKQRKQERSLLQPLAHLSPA
ALX1 (Homo sapiens, UniProt Q15699 118-204), sequence (Q15699 118-204): as the sequence (Q15699 118-204 L144V) above, with V27L counted along it
PRRX1 (Homo sapiens, UniProt P54821 80-166, F113S), sequence (P54821 80-166 F113S): as the sequence (P54821 80-166) above, with F34S counted along it
PROP1 (Homo sapiens, UniProt O75360 56-141), sequence (O75360 56-141): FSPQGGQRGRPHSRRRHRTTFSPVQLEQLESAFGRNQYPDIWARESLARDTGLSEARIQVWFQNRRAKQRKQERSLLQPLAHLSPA
MSX2 (Homo sapiens, UniProt P35548 130-214, R199I), sequence (P35548 130-214 R199I): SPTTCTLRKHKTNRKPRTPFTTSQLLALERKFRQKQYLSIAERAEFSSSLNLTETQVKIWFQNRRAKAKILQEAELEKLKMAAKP

CCGAGCCG
binding signal (HESX1 [1]): 6.36 upbm affinity estimate (log intensity, higher = more binding, comparable within an allelic series) | binding signal (HESX1 [2]): 6.14 upbm affinity estimate (log intensity, higher = more binding, comparable within an allelic series) | binding signal (ALX1 [3]): 6.19 upbm affinity estimate (log intensity, higher = more binding, comparable within an allelic series) | binding signal (ALX1 [4]): 6.2 upbm affinity estimate (log intensity, higher = more binding, comparable within an allelic series) | binding signal (HESX1 [5]): 6.38 upbm affinity estimate (log intensity, higher = more binding, comparable within an allelic series) | binding signal (ALX3 [6]): 7.56 upbm affinity estimate (log intensity, higher = more binding, comparable within an allelic series) | binding signal (HESX1 [7]): 6.22 upbm affinity estimate (log intensity, higher = more binding, comparable within an allelic series) | binding signal (ALX3 [8]): 7.69 upbm affinity estimate (log intensity, higher = more binding, comparable within an allelic series) | binding signal (HESX1 [9]): 6.62 upbm affinity estimate (log intensity, higher = more binding, comparable within an allelic series) | binding signal (ALX1 [10]): 6.32 upbm affinity estimate (log intensity, higher = more binding, comparable within an allelic series)

AATAATTG
binding signal (HESX1 [1]): 12.3 upbm affinity estimate (log intensity, higher = more binding, comparable within an allelic series) | binding signal (ALX4 [11]): 13.5 upbm affinity estimate (log intensity, higher = more binding, comparable within an allelic series) | binding signal (PRRX1 [12]): 11.2 upbm affinity estimate (log intensity, higher = more binding, comparable within an allelic series) | binding signal (ALX4 [13]): 12.8 upbm affinity estimate (log intensity, higher = more binding, comparable within an allelic series) | binding signal (HESX1 [2]): 12.4 upbm affinity estimate (log intensity, higher = more binding, comparable within an allelic series) | binding signal (MSX2 [14]): 12.6 upbm affinity estimate (log intensity, higher = more binding, comparable within an allelic series) | binding signal (ALX1 [3]): 11.5 upbm affinity estimate (log intensity, higher = more binding, comparable within an allelic series) | binding signal (ALX1 [4]): 11.3 upbm affinity estimate (log intensity, higher = more binding, comparable within an allelic series) | binding signal (MSX2 [15]): 13.7 upbm affinity estimate (log intensity, higher = more binding, comparable within an allelic series) | binding signal (PROP1 [16]): 11 upbm affinity estimate (log intensity, higher = more binding, comparable within an allelic series) | binding signal (HESX1 [5]): 8.84 upbm affinity estimate (log intensity, higher = more binding, comparable within an allelic series) | binding signal (PROP1 [17]): 11.1 upbm affinity estimate (log intensity, higher = more binding, comparable within an allelic series) | binding signal (ALX3 [6]): 10.3 upbm affinity estimate (log intensity, higher = more binding, comparable within an allelic series) | binding signal (HESX1 [7]): 10.8 upbm affinity estimate (log intensity, higher = more binding, comparable within an allelic series) | binding signal (ALX3 [8]): 9.75 upbm affinity estimate (log intensity, higher = more binding, comparable within an allelic series) | binding signal (PROP1 [18]): 7.6 upbm affinity estimate (log intensity, higher = more binding, comparable within an allelic series) | binding signal (MSX2 [19]): 13.4 upbm affinity estimate (log intensity, higher = more binding, comparable within an allelic series) | binding signal (HESX1 [9]): 8.12 upbm affinity estimate (log intensity, higher = more binding, comparable within an allelic series) | binding signal (PRRX1 [20]): 13.2 upbm affinity estimate (log intensity, higher = more binding, comparable within an allelic series)

CAGCCAGG
binding signal (HESX1 [1]): 6.31 upbm affinity estimate (log intensity, higher = more binding, comparable within an allelic series) | binding signal (HESX1 [2]): 6.36 upbm affinity estimate (log intensity, higher = more binding, comparable within an allelic series) | binding signal (HESX1 [5]): 6.38 upbm affinity estimate (log intensity, higher = more binding, comparable within an allelic series) | binding signal (HESX1 [7]): 6.49 upbm affinity estimate (log intensity, higher = more binding, comparable within an allelic series) | binding signal (HESX1 [9]): 6.49 upbm affinity estimate (log intensity, higher = more binding, comparable within an allelic series)

GCCAGACC
binding signal (HESX1 [1]): 6.33 upbm affinity estimate (log intensity, higher = more binding, comparable within an allelic series) | binding signal (HESX1 [2]): 6.38 upbm affinity estimate (log intensity, higher = more binding, comparable within an allelic series) | binding signal (HESX1 [5]): 6.33 upbm affinity estimate (log intensity, higher = more binding, comparable within an allelic series) | binding signal (HESX1 [7]): 6.36 upbm affinity estimate (log intensity, higher = more binding, comparable within an allelic series) | binding signal (HESX1 [9]): 6.43 upbm affinity estimate (log intensity, higher = more binding, comparable within an allelic series)

CCCGGCTC
binding signal (HESX1 [1]): 6.39 upbm affinity estimate (log intensity, higher = more binding, comparable within an allelic series) | binding signal (HESX1 [2]): 6.47 upbm affinity estimate (log intensity, higher = more binding, comparable within an allelic series) | binding signal (HESX1 [5]): 6.38 upbm affinity estimate (log intensity, higher = more binding, comparable within an allelic series) | binding signal (HESX1 [7]): 6.47 upbm affinity estimate (log intensity, higher = more binding, comparable within an allelic series) | binding signal (HESX1 [9]): 6.5 upbm affinity estimate (log intensity, higher = more binding, comparable within an allelic series)
